Among the data in PubChem BioAssay AID493084 (National Center for Advancing Translational Sciences (NCATS), 2011) are activation values, retold here.

Screen size: about 360,000 compounds; about 650 (0.18%) were called active. The sample holds actives, similar compounds and a random draw of the others, so the mix is not that of the screen. No stated cut-off is given here; in the data, active means activation above about 30%; inactive means the rest.

The target of the experiment is Thyrotropin-releasing hormone receptor (Homo sapiens) (UniProt P34981). As to the kind of experiment: qHTS for Small Molecule Agonists and Allosteric Enhancers of Human TRH Receptor: Primary Screen for Agonists. Further: 0% is about no effect. Particulars: TRHR cells, calcium flux fluo-8, FDSS agonist mode; at 2 µM; stronger effect = higher value. From the text: NIH Chemical Genomics Center [NCGC] NIH Molecular Libraries Probe Centers Network [MLPCN] MLPCN Grant: MH089816-01 Assay Submitter (PI): Marvin Gershengorn This project aims to identify small drug-like molecules that activate (agonists) the thyrotropin releasing hormone (TRH) receptor (TRHR) or enhance its TRH-stimulated activity (allosteric enhancers). TRHR, a drug-accessible cell surface receptor expressed in specific brain regions, and its ligand TRH have been implicated in several central nervous system disorders, including depression and anxiety. Small molecule TRHR agonists or allosteric enhancers that are metabolically stable and able to cross the blood-brain barrier might serve as probes to elucidate the roles of brain TRH receptors in animal models, and might be valuable as lead compounds for the development of drugs to treat patients with central nervous system disorders. Upon TRHR-Gq activation in TRHR cells, intracellular calcium is released from stores in the endoplasmic reticulum. […] This primary screen measures compound-induced activation of calcium release.
Sequence of Thyrotropin-releasing hormone receptor (Homo sapiens) (P34981 whole entry, looked up): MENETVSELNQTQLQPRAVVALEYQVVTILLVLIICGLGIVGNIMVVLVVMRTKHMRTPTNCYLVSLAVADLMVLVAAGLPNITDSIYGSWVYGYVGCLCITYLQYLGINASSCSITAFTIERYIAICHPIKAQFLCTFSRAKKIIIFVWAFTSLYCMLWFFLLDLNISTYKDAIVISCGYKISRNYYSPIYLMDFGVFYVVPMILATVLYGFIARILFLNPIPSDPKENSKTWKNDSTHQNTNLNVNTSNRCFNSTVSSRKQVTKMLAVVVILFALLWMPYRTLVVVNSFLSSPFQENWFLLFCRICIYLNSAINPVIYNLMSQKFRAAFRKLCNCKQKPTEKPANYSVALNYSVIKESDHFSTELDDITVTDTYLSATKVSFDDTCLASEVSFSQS
For the HTS assay freshly prepared cells are plated at a density of 2000/well in 3 ul of complete DMEM medium containing 10% serum in 1536-well plates and cultured over night at 37 C in a humidified incubator with 5% CO2. The next day, 2 ul of a no wash calcium dye (ABD Bioquest) was added to the cells and plates were incubated at room temperature for 1 hour. For the assay, assay plates were loaded into the FDSS kinetic plate reader. A 10 cycle (1 second/cycle) baseline measurement is taken and then the FDSS online 1536 pintool delivers 23 nl of compound library (as well as TRH controls) to the plate. The plate is measured for kinetically at 1 cycle/sec for 180 seconds and is considered to be the agonist portion of the assay (eg, compounds which activate a positive calcium response during this portion are flagged as potential agonists). Following the 180 second read, 1 ul of either an EC20 (positive modulation assay) is delivered by an onboard pipette head. Measurements are taken kinetically for an additional 180 seconds. TRHR FDSS Screening Protocol 1. Reagent, 3 uL 2000 cells/well 1536 TC treated Black plate in media containing 10% FCS 2. Time, 18 hours, 33.5C 5% CO2 (cells grown at 37C) 3. Reagent, 2 uL ABD fluo-8 Ca dye 4. Time, 30 min-1.5hrs hours, Room temp (6 plates/batch) 5. Detector, EX 480/EM 530C, FDSS 10 cycles baseline (1sec/cycle) 6. Compound, 23 nL of stock solution from library 7. Detector, EX 480/EM 530C, FDSS […] (1sec/cycle) Agonist mode 8. Compound, 1 ul EC20 of TRH made up in HEPES HBSS, 10 nM final 9. Detector, EX 480/EM 530C, FDSS 100 cycles (1sec/cycle) Potentiator mode
A general note: In qHTS, concentration-response curves come from the screen itself.
For `Nc1c(C(=O)c2cccs2)sc2nsc(SCCN3CCCCC3)c12`, the activation was 99.5% (active). In the case of `Cc1ccc(NC(=O)c2oc3ccc(S(=O)(=O)N4CCCCC4)cc3c2C)cc1Cl` it was 1.26% (inactive); in that of `COC(=O)c1ccccc1NC(=O)c1cc(-c2ccccc2O)no1`, -0.321% (inactive). Turning to `COc1cccc(-c2ccc3c(c2)S(=O)(=O)c2cccc(C(=O)O)c2C3=O)c1OC`, the activation was 0.018% (inactive). Regarding `Cc1ccc(C2c3[nH]c4ccccc4c3CCN2C(=O)c2cccc(C)c2)cc1` (centres undefined), the activation is 0.132% (inactive). In the case of `CC1CCCN(c2cc3c(cc2F)c(=O)c(S(=O)(=O)c2cccc(Cl)c2)cn3Cc2ccccc2)C1` (centres undefined) it was 0.542% (inactive); in that of `Cc1ccc(CNC(=O)c2cccc3c2C(=O)c2ccc(N4CCC(C)CC4)cc2S3(=O)=O)cc1`, 86.3% (active); in that of `COc1cc(/C=C(\C#N)c2nc3ccccc3[nH]2)ccc1O`, 33.3% (active). In the case of `COc1ccc(Cn2c(=O)c3oc4ccccc4c3n(CC(=O)Nc3ccc(F)cc3F)c2=O)cc1` it was 1.15% (inactive); in that of `Cc1cccc(N2CCN(c3c(CN4CCCC4)c(=O)oc4ccccc34)CC2)c1C`, 0.139% (inactive); in that of `CCOC(=O)c1c(C)oc2nc(C)nc(N3CCN(c4ccc(OC)cc4)CC3)c12`, -1% (inactive). On to `COc1ccc(OCCCn2cccc2/C=C2/C(=N)N3OC(C)=CC3=NC2=O)cc1`, for which the activation was -0.544% (inactive). In the case of `Cc1ccc(CNC(=O)c2ccccc2CCc2ccccc2)cc1` it was 0.513% (inactive). For the molecule `O=C(CSc1nc(C2CC2)nc2ccccc12)Nc1ccc2c(c1)OCCO2`, the activation was -1.49% (inactive).

With `CCOC(=O)c1c(C)oc2ccc(N(C(=O)c3ccncc3)S(=O)(=O)c3ccc(CC)cc3)cc12`, the activation is 0.327% (inactive). On to `Cc1c(NC(=O)C(C)(C)C)cccc1-c1nc2ccccc2s1`, for which the activation was 1.53% (inactive). The figure for `CCc1ccccc1NC(=O)c1sc2nc3c(cc2c1N)CN(Cc1ccccc1)CC3` is 0.215% (inactive); for `COc1cccc(NC(=O)Nc2ccc3c(c2)N(C)C(=O)c2ccccc2S3)c1` it is -0.213% (inactive); for `COc1ccc(CCNC(=O)Cn2c(=O)cc(C(F)(F)F)c3c(C)nn(C)c32)c(OC)c1` it is -0.214% (inactive). As for `CCN(CC)c1ccc2cc(C(N)=O)/c(=N\NC(=O)c3ccncc3)oc2c1`, the activation was 81.7% (active).

In the case of `CC1=C(c2ccc(F)cc2)S(=O)(=O)N=C1N1CCC(C(=O)NCCc2ccccc2C)CC1`, the activation was 0.06% (inactive).

Take `CCc1ccccc1NC(=S)Nc1cc(OC)c(NC(=O)C(C)C)cc1OC`: the activation was 0.112% (inactive). In the case of `O=C(O)CCC(=O)Nc1ccc(N2CCOCC2)cc1` it was 0.0804% (inactive); in that of `CCOc1cc(C2C(C(=O)OC)=C(C)NC3=C2C(=O)c2ccccc23)ccc1O` (centres undefined), 0.256% (inactive); in that of `COc1cccc2cc(-c3nc(Cl)c4c5c(sc4n3)CC(C)CC5)c(=O)oc12` (centres undefined), 0.639% (inactive). Consider `O=C(Cc1ccc(Cl)cc1)NCC(c1cccs1)S(=O)(=O)c1ccc(Cl)cc1` (centres undefined), for which the activation is -0.0259% (inactive). The figure for `O=C(CCCCCn1c(=O)[nH]c2ccccc2c1=O)NCCc1c[nH]c2ccccc12` is -0.335% (inactive); for `COc1ccc(-c2cc(C(=O)NCc3cc(OC)c(OC)c(OC)c3)[nH]n2)cc1` it is -0.734% (inactive). For the molecule `Cc1ccc(CNC(=O)CCNS(=O)(=O)c2ccc3c(c2)oc(=O)n3C)cc1`, the activation is -0.309% (inactive). For the molecule `Cc1ccc(S(=O)(=O)NC(N)=NCCC[C@@H](NC(=O)CNC(=O)c2ccccc2)C(=O)Nc2cc(C(F)(F)F)ccc2Cl)cc1`, the activation was -1.22% (inactive). The figure for `CCN(CC)CCNC(=O)Cn1ncc2c3ccccc3n(Cc3ccccc3C)c2c1=O` is 1.76% (inactive); for `Cc1nc2ccc(S(=O)(=O)N(CC(=O)Nc3ccc(F)cc3)Cc3ccccc3)cc2s1` it is -0.726% (inactive); for `COc1cccc(C(=O)c2sc3nc(-c4ccccc4)cc(C(F)(F)F)c3c2N)c1` it is 106% (active).

Regarding `O=S(=O)(c1ccc2c(c1)OCCO2)N1CCN(S(=O)(=O)c2cc(F)ccc2F)CC1`, the activation was -0.372% (inactive). On to `CCc1cccc(NC(=O)CN(c2ccc(C)c(C)c2)S(=O)(=O)c2ccsc2C(=O)OC)c1`, for which the activation is 0.768% (inactive). On to `O=C(NCCCCc1ccccc1)C1CC(c2ccc([N+](=O)[O-])cc2)=NO1` (centres undefined), for which the activation was -1.16% (inactive). In the case of `COc1cc(Cl)c(NC(=O)CC(C)S(=O)(=O)c2cc3c(cc2C)NC(=O)CO3)c(OC)c1` (centres undefined) it was -0.196% (inactive); in that of `CCCC12CN3CC(CCC)(CN(C1)C3c1c[nH]c3ccc(OC)cc13)C2=O` (centres undefined), 2.39% (inactive).

Consider `CCc1ccc(S(=O)(=O)n2ccnc2)cc1`, for which the activation is 0.631% (inactive).

As to `CC1=CC2=NC(=O)/C(=C/c3coc4ccccc4c3=O)C(=N)N2O1`, the activation is 111% (active).

Regarding `Cc1ccc(Cn2ncc3c4sc(C)cc4n(C)c3c2=O)c(C)c1`, the activation is 0.195% (inactive). In the case of `N#C/C(=C/c1ccc(N2CCCCC2)o1)C(=O)NCCc1c[nH]c2ccccc12` it was 43.2% (active); in that of `Cc1nn(-c2ccc(N3CCCCC3)nn2)c(C)c1CCC(=O)NCc1ccc(F)cc1`, -0.372% (inactive); in that of `COc1ccccc1CNC(=O)NCc1noc2ccc(C)cc12`, -0.0554% (inactive). For `CCCCOc1ccc(CNC(=O)c2ccc3c(c2)N(C)C(=O)C2CCCCN32)cc1` (centres undefined), the activation is -0.251% (inactive). In the case of `O=C(C1=C(O)C(=O)N(c2ncccn2)C1c1cccs1)c1ccco1` (centres undefined), the activation is 1.88% (inactive).

Consider `Cc1cccc2c(=O)cc(CSc3ccccc3NC(=O)C(C)C)[nH]c12`, for which the activation was 0.235% (inactive). In the case of `CCN(c1ccc(Cl)cc1)S(=O)(=O)c1nnc(NC(=O)c2ccco2)s1` it was -0.115% (inactive); in that of `O=C1C(F)N([S+](=O)([O-])c2ccc3c(c2)OCCO3)CCN1[S+](=O)([O-])c1c(F)cccc1F` (centres undefined), 0.239% (inactive).

Regarding `O=C(CNC(=O)c1ccc(Cl)cc1Cl)OC(C(=O)Nc1cc(C(F)(F)F)ccc1Cl)c1ccccc1` (centres undefined), the activation was -0.435% (inactive).

On to `CCC(=O)Nc1ccc(C)cc1-c1nc2ccccc2n(Cc2ccccc2)c1=O`, for which the activation is 0.131% (inactive). Take `CCN1/C(=C\c2ccc3ccccc3[n+]2CC)Sc2cc(C)ccc21`: the activation is 34.6% (active). In the case of `Cn1ccc2cc(S(=O)(=O)N3CCCC(C(=O)NCc4ccccc4F)C3)ccc21` (centres undefined), the activation was -0.718% (inactive). As to `C=CCC1=C/C(=C\c2c(N)n3nc(CC(=O)N4CCOCC4)sc3nc2=O)C=C(OC)C1=O`, the activation is 162% (active).
